This is part of a sample that, as a whole, favours compounds with a hit. Of some 83,000 tested, about 20% had one in any assay.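 Testing used 96-well plates and a 48-hour single-concentration exposure. Example: -40 means 40% of the starting cells died.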 The source made the active and inactive calls. The calls were made as follows: active = growth percent below 10; inactive = the rest.
Key:
Assay in all cases: NCI-60 one-dose screen, 48 h (100 = growth as untreated, 0 = no growth, -100 = all killed)
SN12C renal = conditions: 10 µM
UO-31 renal = conditions: 10 µM
TK-10 renal = conditions: 10 µM unless noted
ACHN renal = conditions: 10 µM
CAKI-1 renal = conditions: 10 µM
MOLT-4 leukemia = conditions: 10 µM
A498 renal = conditions: 10 µM
CCRF-CEM leukemia = conditions: 10 µM

Measured: growth

O=[N+]([O-])c1ccccc1S(=O)c1ccccc1[N+](=O)[O-]
inactive: SN12C renal 99.7% | UO-31 renal 73.4% | TK-10 renal 135% | ACHN renal 106% | CAKI-1 renal 61.7% | MOLT-4 leukemia 42%

CC(=O)c1ccc2c(ccc3ccccc32)c1
inactive: SN12C renal 102% | UO-31 renal 100% | ACHN renal 110% | CAKI-1 renal 107% | A498 renal 92.8% | CCRF-CEM leukemia 86.2% | MOLT-4 leukemia 93%

O=C(Cc1ccc(OCc2ccccc2)cc1)NCc1ccc2c(c1)OCO2
inactive: SN12C renal 89.9% | UO-31 renal 73.7% | TK-10 renal 77% | ACHN renal 104% | CAKI-1 renal 32.5% | MOLT-4 leukemia 55.2%

O=C(Nc1ccccc1)OCCc1ccccc1
inactive: SN12C renal 95.3% | UO-31 renal 103% | TK-10 renal 95.2% | ACHN renal 104% | CAKI-1 renal 88.5% | MOLT-4 leukemia 101%

COc1cc(/C=C/C(=O)c2ccccc2)cc(OC)c1OC
active: CAKI-1 renal -23.3%
inactive: SN12C renal 53.3% | UO-31 renal 49.7% | TK-10 renal 112% | ACHN renal 51.1% | MOLT-4 leukemia 28.8%

COC(=O)CCCCC1=CCC2C(=O)C=C(O)C2C1 (stereo not given)
inactive: SN12C renal 102% | UO-31 renal 89.9% | TK-10 renal 96.4% | ACHN renal 98.9% | MOLT-4 leukemia 82.7%

c1ccc(CN2COc3c(ccc4c3OCN(Cc3ccccc3)C4)C2)cc1
active: UO-31 renal -17.5% | CAKI-1 renal 7.65% | CCRF-CEM leukemia 5.13%
inactive: SN12C renal 11.1% | TK-10 renal 30.5% | ACHN renal 12.3% | A498 renal 51.6%

CC1CCC2C(C)(C)C3CC12CC1OC13C (stereo not given)
inactive: SN12C renal 97.1% | UO-31 renal 109% | TK-10 renal 104% | ACHN renal 103% | CAKI-1 renal 98.5% | A498 renal 94% | CCRF-CEM leukemia 112% | MOLT-4 leukemia 110%

CC(C(=O)O)(C1CCCCC1)C1(O)CCCCC1 (stereo not given)
inactive: SN12C renal 100% | UO-31 renal 84.9% | TK-10 renal 91.1% | ACHN renal 107% | CAKI-1 renal 96.7% | MOLT-4 leukemia 94.3%

CNC(=O)c1ccccc1CC1(O)c2ccccc2Oc2ccccc21
inactive: SN12C renal 80.9% | UO-31 renal 57.7% | TK-10 renal 58.9% | ACHN renal 54.4% | CAKI-1 renal 44.8% | CCRF-CEM leukemia 56.4% | MOLT-4 leukemia 38.1%
active: A498 renal 0.171%

O=C(O)CCC(=O)OC(C1CO1)C(OC(=O)CCC(=O)O)C1CO1 (stereo not given)
inactive: SN12C renal 109% | UO-31 renal 85.3% | TK-10 renal 93.2% | ACHN renal 101% | CAKI-1 renal 106% | A498 renal 80.5% | CCRF-CEM leukemia 101% | MOLT-4 leukemia 99.8%

S=C1NCc2cncnc2N1
inactive: SN12C renal 107% | UO-31 renal 88.8% | TK-10 renal 97.8% | ACHN renal 93% | CAKI-1 renal 85.5% | A498 renal 104%

O=C(O)/C=C/C(=O)NCc1ccccc1
inactive: SN12C renal 108% | UO-31 renal 90.9% | ACHN renal 97.9% | CAKI-1 renal 102% | A498 renal 109% | MOLT-4 leukemia 101%

CC(=O)c1ccc(N=C(C#N)C2=C(O)c3ccccc3C2=O)cc1
inactive: SN12C renal 103% | UO-31 renal 90.8% | TK-10 renal 129% | ACHN renal 106% | CAKI-1 renal 105% | A498 renal 88.1% | CCRF-CEM leukemia 104% | MOLT-4 leukemia 92.1%

Cc1cc(=O)n(-c2ccc(F)cc2)[nH]1
inactive: SN12C renal 104% | UO-31 renal 83.3% | TK-10 renal 136% | ACHN renal 96% | CAKI-1 renal 98.9% | A498 renal 99.7% | MOLT-4 leukemia 99.7%

O=C(NCCNC(=O)c1ccc(Cl)cc1Cl)c1ccc(Cl)cc1Cl
inactive: SN12C renal 87.1% | UO-31 renal 90.9% | TK-10 renal 120% | ACHN renal 110% | CAKI-1 renal 84.4% | A498 renal 104% | MOLT-4 leukemia 96.6%

O=C(OCC(O)C1OC(c2ccccc2)OC(COC(=O)c2ccccc2)C1O)c1ccccc1 (stereo not given)
inactive: SN12C renal 99.6% | UO-31 renal 93.2% | TK-10 renal 99.6% | ACHN renal 106% | CAKI-1 renal 85.3% | MOLT-4 leukemia 102%

COc1ccccc1N1CCN(C(=S)Nc2ccccc2)CC1
inactive: SN12C renal 100% | UO-31 renal 75.3% | TK-10 renal 95.6% | ACHN renal 100% | MOLT-4 leukemia 78.7%

CCCCC(=O)c1ccc(OC)cc1
inactive: SN12C renal 105% | UO-31 renal 97% | ACHN renal 96.3% | CAKI-1 renal 99.2% | A498 renal 84.1% | CCRF-CEM leukemia 92.1% | MOLT-4 leukemia 104%

COc1ccc(/C(C#N)=C2C=C/C(=N/O)c3ccccc3\2)cc1
active: A498 renal -8.12%
inactive: SN12C renal 23.7% | UO-31 renal 31.1% | TK-10 renal 54.5% | ACHN renal 22.6% | CAKI-1 renal 25.5% | MOLT-4 leukemia 19.2%

CC(CN1CCCCC1)NC(=O)c1scnc1-c1ccccc1 (stereo not given)
inactive: SN12C renal 106% | UO-31 renal 83.7% | TK-10 renal 98.1% | ACHN renal 109% | CAKI-1 renal 87.3%

CC(CC(=O)c1ccccc1)c1ccccc1 (stereo not given)
inactive: SN12C renal 107% | UO-31 renal 95.4% | TK-10 renal 90.1% | ACHN renal 115% | CAKI-1 renal 106% | A498 renal 88.8% | CCRF-CEM leukemia 98.4% | MOLT-4 leukemia 103%

Source: PubChem BioAssay (NCI)
